Source: the GenesisPotency data set
The campaign covered roughly 290,000 compounds. About 3,000 (1%) were called active. This is one part of a sample in which actives are shown more often than they occur. Rule as the data show it: active = inhibition mostly above about 36% (no sharp cut-off); inactive = mostly below about 34%.

target: T1, Nucleotide-binding oligomerization domain-containing protein 1, Homo sapiens (UniProt Q9Y239); assay: inhibition of NOD1-driven NF-kB reporter – cell-based, luminescence, uHTS, primary screen (AID 1578)
T1 sequence (whole entry): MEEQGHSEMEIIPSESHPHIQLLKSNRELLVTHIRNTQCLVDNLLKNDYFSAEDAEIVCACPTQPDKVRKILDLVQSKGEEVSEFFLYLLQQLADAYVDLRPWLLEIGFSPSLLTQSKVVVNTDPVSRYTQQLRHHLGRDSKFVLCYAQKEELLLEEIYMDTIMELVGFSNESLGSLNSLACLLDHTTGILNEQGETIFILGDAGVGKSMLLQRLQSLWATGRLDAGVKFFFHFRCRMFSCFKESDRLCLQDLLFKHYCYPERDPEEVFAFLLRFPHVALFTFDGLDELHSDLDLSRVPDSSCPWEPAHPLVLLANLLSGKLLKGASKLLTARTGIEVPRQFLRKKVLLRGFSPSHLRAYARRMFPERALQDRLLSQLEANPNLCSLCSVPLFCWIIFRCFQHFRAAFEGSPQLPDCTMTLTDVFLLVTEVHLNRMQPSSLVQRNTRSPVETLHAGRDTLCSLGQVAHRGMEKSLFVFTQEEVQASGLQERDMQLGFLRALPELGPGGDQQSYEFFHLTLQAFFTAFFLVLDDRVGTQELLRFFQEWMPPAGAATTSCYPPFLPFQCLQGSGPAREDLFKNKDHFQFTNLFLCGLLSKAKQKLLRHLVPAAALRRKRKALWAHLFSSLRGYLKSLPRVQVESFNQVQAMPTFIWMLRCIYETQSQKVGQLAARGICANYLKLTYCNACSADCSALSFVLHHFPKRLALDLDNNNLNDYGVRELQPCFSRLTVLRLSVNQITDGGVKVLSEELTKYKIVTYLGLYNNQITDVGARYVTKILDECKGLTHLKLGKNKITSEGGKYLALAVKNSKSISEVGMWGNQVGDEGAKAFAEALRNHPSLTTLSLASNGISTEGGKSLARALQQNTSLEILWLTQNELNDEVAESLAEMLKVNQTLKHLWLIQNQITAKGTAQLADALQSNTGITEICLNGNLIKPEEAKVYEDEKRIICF

outcome, active:
Cc1cccc(C)c1OCC(=O)OC/C(O)=C(\C#N)c1nc2ccccc2[nH]1
CN(C)/C=C/c1c([N+](=O)[O-])c2ccc(O)cc2n1-c1ccccc1
CC1=CC(C)(C)Nc2ccc(OC(=O)CN3C(=O)CCC3=O)cc21
O=C(Nc1nnc(SCc2ccc(F)cc2)s1)c1ccccn1
CC1Cc2ccccc2N1C(=S)NC(=O)c1cccc(Br)c1 (stereo not given)
Cc1ccc(CS(=O)(=O)c2ncc(Cl)c(C(=O)Nc3nnc(C(C)C)s3)n2)cc1
O=C(CCCc1nc(-c2ccc(Cl)cc2)no1)NC1CCCCC1
O=C(CSc1n[nH]c(-c2ccccn2)n1)Nc1ccc(Cl)cc1
O=C(Nc1ccc(N2CCN(c3ncccc3C(F)(F)F)CC2)nc1)c1cccs1
Cn1c(=O)c2c(nc(NCc3ccco3)n2C/C=C/c2ccccc2)n(C)c1=O
CCc1ccc(NC(=O)C2CCN(S(=O)(=O)c3ccc4c(c3)CC(C)N4C(C)=O)CC2)cc1 (stereo not given)
COc1cc(/C=C/c2ccc3cccc(O)c3n2)cc(OC)c1OC
CCCCCCCC[n+]1cccc2c3ccccc3ccc21.[I-]
Cc1nc(SCC(=O)Nc2nc3ccccc3s2)c(C#N)c(C)c1C
O=c1c2ccccc2nc(/C=C/c2ccc([N+](=O)[O-])o2)n1CCCO
Cc1ccc(-c2csc(NC3OC(=O)c4ccccc43)n2)cc1 (stereo not given)
Cc1ccc(-c2csc(N3CCC(NS(=O)(=O)c4ccc5c(c4)OCCO5)CC3)n2)cc1
O=C(NCc1ccco1)c1sc(=S)n2c1[nH]c(=O)c1ccccc12
O=S1(=O)C=C(Sc2nc3cc(Cl)ccc3o2)c2ccccc21
Cc1[nH]c(=O)c(C(=O)/C=C/c2ccccc2F)c2c1CCCC2
CCOc1ccc(Nc2ncnc3ccc([N+](=O)[O-])cc23)cc1
Cc1ccc(NC(=O)c2cc3c(s2)CCCC3)cc1S(=O)(=O)Nc1ccccc1Cl
Cc1cc(C)c(C(=O)/C=C/c2cccc3ccccc23)c(=O)[nH]1
CC(/C=C/c1ccccc1)=N/NC(=O)c1cc([N+](=O)[O-])cc([N+](=O)[O-])c1
O=C(Nc1cccc(S(=O)(=O)N2CCCCC2)c1)c1ccccc1NS(=O)(=O)c1ccc(F)cc1
O=C(CNC(=O)OCc1ccccc1)Oc1cc2oc(=O)cc(-c3ccccc3)c2cc1Cl
O=c1cc(C(F)(F)F)[nH]c2ccc(OC(F)(F)F)cc12
CCCCNC(=O)c1sc(=S)n2c1[nH]c(=O)c1ccccc12
C/C(=N\NC(=O)C(c1ccccc1)c1ccccc1)c1ccccn1
CCCCN(CC)S(=O)(=O)c1ccc(C(=O)Nc2nnc(-c3cccs3)o2)cc1
CCOC(=O)/C=C/S(=O)(=O)c1ccc(NC(C)=O)cc1
O=C(NCc1cccs1)c1nc2c(nnn2Cc2ccccc2Cl)c(=O)[nH]1
O=C(Nc1nc(-c2ccccc2)cs1)c1ccccc1NS(=O)(=O)c1ccc(F)cc1
Cn1nccc1C(=O)NC1CCCc2c1cnn2-c1ccc(F)cc1F (stereo not given)
CCOC(=O)c1sc(NC(=O)CSc2nc3c(cc2C#N)CCCCCC3)c(C#N)c1C
O=C(NNC(=O)c1ccccc1OCc1ccc(F)cc1)c1ccccc1O
O=C(c1ccccc1)c1nn(-c2ccc(Cl)cc2)c(=O)cc1C(F)(F)F
COc1ccc(-c2cnc(N)nc2-c2ccc(OC)cc2O)cc1
COc1ccc(NS(=O)(=O)c2cccc(NC(=O)c3ccc(Cl)nc3)c2)cc1
COc1ccc(-c2cc(N)n(S(=O)(=O)c3c(F)c(F)c(F)c(F)c3F)n2)cc1OC
Cc1csc2ncnc(N3CCN(C(=S)Nc4ccc(F)cc4F)CC3)c12
Cc1cc(C(=O)CSc2nc3ccccc3c(=O)n2C)c(C)n1CC1CCCO1 (stereo not given)
Cc1ccc(Cc2cnc(N3C(=N)SC(C)C3=O)s2)cc1 (stereo not given)
O=C(Nc1nc(-c2ccccc2)cs1)C1CCCN(S(=O)(=O)c2ccccc2)C1 (stereo not given)
COC(=O)c1ccc2c(c1)C(C)(C)C(/C=C/c1ccc(O)cc1)=[N+]2C.[I-]
COc1cc(SC)ccc1C(=O)Nc1nc2ccccc2[nH]1
Br.CCCCCCCCCn1c2c(c(=N)c3c1CCC3)CCC2
O=C(CSc1cccc2cccnc12)Nc1ccc(S(=O)(=O)N2CCOCC2)cc1
N#CC(c1cccc(Cl)c1)c1ccc2c(C(F)(F)F)cc(C(F)(F)F)nc2n1 (stereo not given)
COc1ccc(Oc2ccccc2/C=N/O)cc1
Fc1ccccc1/C=N/Nc1nc(-c2ccccn2)nc2ccccc12
COc1ccc(-c2cc3nc(CCl)[nH]c(=O)c3s2)cc1
Cc1cc(Br)ccc1NC(=O)CNC(=O)Cn1ncc(Cl)c(Cl)c1=O
CCOC(=O)c1c(N2C(=O)Nc3cc(Cl)c(Cl)cc3N2O)sc2c1CCCCC2
Cc1ccc(C(=O)OCn2ncc(Cl)c(Cl)c2=O)cc1
Cc1ccc2[nH]c3c(N4CCc5ccccc5C4)ncnc3c2c1
C=CCN(CC=C)C(=S)NC(=O)c1ccc(-c2ccccc2)cc1
COc1cccc(-c2coc3c(C)c4oc(=O)c(CCC(=O)O)c(C)c4cc23)c1
CC(C)c1ccc(-n2c(-c3ccccc3)c[n+]3c2CCc2ccccc2-3)cc1.[Br-]
O=C(/C(=C/c1ccc(Cl)cc1)c1nc2ccccc2[nH]1)c1ccccc1
COc1ccc(NC(=O)/C(Cl)=C(/Cl)S(=O)Cc2ccc(C)cc2)cn1 (stereo not given)
CC(=O)N1CCCc2cc(S(=O)(=O)N3CCCC(C(=O)N4CCN(c5cc(C)ccc5C)CC4)C3)ccc21 (stereo not given)
CCN(c1ccc(OC)cc1)c1ncnc2nc[nH]c12
COc1ccc(CC(=O)Nc2cccc(-c3nnc(-c4ccc(C)cc4)o3)c2)cc1OC
Cc1cc(C(=O)NC2CCCc3c2cnn3-c2ccc(C)c(C)c2)n(C)n1 (stereo not given)
Cc1cc(C)c(C(=O)/C=C/c2ccc(C(C)C)cc2)c(=O)[nH]1
COc1ccc(C(=O)Nc2nc3ccccc3s2)c(OC)c1
N#CC1=C(N)N2C(=C(C#N)C1c1cccc(Br)c1)Nc1ccccc12 (stereo not given)
O=C(Cn1ncc(Cl)c(Cl)c1=O)N1CCc2ccccc21
COc1ccc(-c2[nH]ncc2-c2ccc3c(c2)OCCO3)c(O)c1
O=C(Cc1ccc(Cl)cc1)c1c[nH]c(C(=O)NCc2cccnc2)c1
O=C(N/N=C/c1ccccn1)c1sc2ccccc2c1Cl
COc1cccc(NC(=O)Nc2nc(-c3ccc(OC)c(OC)c3)cs2)c1
O=C(Nc1nnc(-c2ccccc2Cl)o1)c1ccc(S(=O)(=O)N2CCCCCC2)cc1
CCN(CC)S(=O)(=O)c1ccc(Oc2ccc(S(=O)(=O)N(CC)CC)cc2)cc1
COc1ccc(-c2cc(C)no2)cc1S(=O)(=O)N1CCN(c2ccccc2F)CC1
Cc1nc2sc(C(N)=O)c(N)c2c2c1CCCC2
Cn1c(/C=C/c2ccc(Cl)cc2Cl)c([N+](=O)[O-])c(=O)n(C)c1=O
COc1ccc(-n2c(C)c(C(C)=O)c3cc(O)ccc32)cc1
O=C(Nc1nc2ccccc2n1CCOc1ccc(Cl)cc1)c1ccco1
COc1ccc2c(c1)c(C(C)=O)c(C)n2CCc1ccccc1
Cc1cc(Nc2cccc([N+](=O)[O-])c2)n2c(nc3ccccc32)c1C#N
Cc1cc(Cl)c(S(=O)(=O)N2CCCCCC2)cc1OCC(=O)NC1CCCCC1
N#C/C(=C(/O)COC(=O)COc1cccc(Br)c1)c1nc2ccccc2[nH]1
Nc1c(Cl)ncnc1N/N=C/c1ccccn1
CC(C)(C)OC(=O)NCC(=O)Oc1cc2oc(=O)cc(-c3ccccc3)c2cc1Cl
Cc1nnc(N2CCCC(C(=O)Nc3cc(F)ccc3F)C2)c2nn(-c3ccccc3)c(C)c12 (stereo not given)
Cc1csc2ncnc(N3CCN(S(=O)(=O)c4cccc(C(F)(F)F)c4)CC3)c12
O=C(NC1CCCCC1)C(c1cccnc1)N(C(=O)CCl)c1ccccc1Cl (stereo not given)
Cc1ccccc1Nc1nc(N)nc(CCl)n1
Cc1c(CCC(=O)O)c(=O)oc2cc3oc4c(c3cc12)CCCC4
Nc1cc2ccncc2c2ccccc12
S=c1[nH]nc(C2CCCCC2)n1/N=C/c1ccncc1
CCCN(CCC)S(=O)(=O)c1ccc(C(=O)Nc2nnc(-c3cc(OC)cc(OC)c3)o2)cc1
Cc1cc(C(=O)CCl)c(C)n1CCc1ccc(F)cc1
COc1ccc2[nH]cc(C(=O)CCl)c2c1
COc1ccc(N(C(=O)CCl)C(C(=O)NC2CCCCC2)c2cccnc2)cc1 (stereo not given)
CC1=C(C(=O)OCc2ccc3c(c2)OCO3)C(c2ccccc2)NC(=O)N1 (stereo not given)
COCC1CCN(C(=O)c2cc(COc3cccc4cnccc34)on2)CC1
CC(=O)Oc1c(C)cc(Cl)cc1C(=O)Nc1ccc([N+](=O)[O-])cc1Cl
O=S(=O)(c1ccc2c(c1)OCCO2)N1CCN(c2ncnc3sccc23)CC1
CCOc1ccc(-n2c(C)c(C(C)=O)c3cc(OC(C)=O)ccc32)cc1
CCOC(=O)c1sc(NC(=O)c2cc(-c3ccccc3C)nc3ccccc23)c(C#N)c1C
CC1Cc2ccccc2N1S(=O)(=O)c1cccc(C(=O)N2CCN(c3ncccn3)CC2)c1 (stereo not given)
COc1cccc(C(=O)/C=C/Nc2ccc(S(=O)(=O)Nc3cccc(C(C)=O)c3)cc2)c1
O=C(Nc1cc(S(=O)(=O)Nc2ccccc2Cl)ccc1O)c1cc2c(s1)CCCC2
COc1cc(OC)c(OC)cc1/C=C/C(=O)c1ccc(NS(=O)(=O)c2ccc(C)cc2)cc1
O=C(Nc1ccc(S(=O)(=O)Nc2ccc(F)cc2)cc1)c1ccc(CN2CCOCC2)cc1
Cc1cccc(-c2nnc(NC(=O)c3ccc(Cl)cc3)o2)c1
Cc1ccc(-c2csc(NC(=O)c3ccc4c(=O)n5c(nc4c3)CCCCC5)n2)cc1
